We go through 15 sequences from publication PMC3218832.

Common to all, as to assay: protein binding microarray; high values mean tight binding
Holding throughout (conditions): dsDNA, one strand shown

Assay [1] has as its target RELARELA (p65 homodimer) (Homo sapiens, UniProt Q04206 1-307).
The target in assay [2] is p50p50 homodimer (Homo sapiens, UniProt P19838 7-356).
In assay [3] the target is T1, p52p52 homodimer (Homo sapiens, UniProt Q00653 4-332).
T1 sequence: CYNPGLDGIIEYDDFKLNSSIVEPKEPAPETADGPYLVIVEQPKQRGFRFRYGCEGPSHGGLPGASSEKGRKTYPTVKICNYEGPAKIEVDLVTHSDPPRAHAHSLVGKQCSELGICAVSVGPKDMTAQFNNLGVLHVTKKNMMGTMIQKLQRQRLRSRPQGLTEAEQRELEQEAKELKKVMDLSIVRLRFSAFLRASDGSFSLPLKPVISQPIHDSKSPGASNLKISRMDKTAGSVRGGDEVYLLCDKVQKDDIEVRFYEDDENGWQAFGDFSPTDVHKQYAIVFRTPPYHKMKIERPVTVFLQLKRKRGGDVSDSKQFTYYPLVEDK

Assay [4] concerns the target RELA (p65) subunit of heterodimer;p50 subunit (Homo sapiens;Homo sapiens, UniProt Q04206;P19838 1-307;7-356).
The target in assay [5] is RELA (p65) subunit of heterodimer;p52 subunit (Homo sapiens;Homo sapiens, UniProt Q04206;Q00653 1-307;4-332).
For assay [6], the target named is RELB subunit;p50 subunit (Homo sapiens;Homo sapiens, UniProt Q01201;P19838 120-401;7-356).
The target of assay [7] is T2, RELB subunit;p52 subunit (Homo sapiens;Homo sapiens, UniProt Q01201;Q00653 120-401;4-332).
T2 sequence 1: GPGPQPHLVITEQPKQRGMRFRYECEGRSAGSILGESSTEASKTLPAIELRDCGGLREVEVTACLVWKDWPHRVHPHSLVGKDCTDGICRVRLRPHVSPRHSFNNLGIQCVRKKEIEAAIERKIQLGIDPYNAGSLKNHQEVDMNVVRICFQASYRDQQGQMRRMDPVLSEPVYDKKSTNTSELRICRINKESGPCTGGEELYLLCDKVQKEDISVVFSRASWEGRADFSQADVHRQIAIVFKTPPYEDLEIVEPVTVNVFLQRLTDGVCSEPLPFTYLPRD
T2 sequence 2: T1 sequence

Assay [8] has as its target C-Rel subunit;p50 subunit (Homo sapiens;Homo sapiens, UniProt Q04864;P19838 1-285;7-356).
Assay [9] addresses T3, C-Rel subunit;p52 subunit (Homo sapiens;Homo sapiens, UniProt Q04864;Q00653 1-285;4-332).
T3 sequence 1: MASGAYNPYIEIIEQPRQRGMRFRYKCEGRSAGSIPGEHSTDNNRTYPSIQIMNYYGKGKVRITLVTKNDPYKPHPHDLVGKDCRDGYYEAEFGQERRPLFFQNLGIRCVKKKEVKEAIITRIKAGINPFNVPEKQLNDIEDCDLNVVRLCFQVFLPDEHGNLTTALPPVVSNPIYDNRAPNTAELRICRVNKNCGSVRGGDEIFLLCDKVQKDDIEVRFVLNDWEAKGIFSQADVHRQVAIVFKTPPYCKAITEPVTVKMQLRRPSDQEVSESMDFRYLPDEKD
T3 sequence 2: T1 sequence

Sequence of p50p50 homodimer (P19838 7-356): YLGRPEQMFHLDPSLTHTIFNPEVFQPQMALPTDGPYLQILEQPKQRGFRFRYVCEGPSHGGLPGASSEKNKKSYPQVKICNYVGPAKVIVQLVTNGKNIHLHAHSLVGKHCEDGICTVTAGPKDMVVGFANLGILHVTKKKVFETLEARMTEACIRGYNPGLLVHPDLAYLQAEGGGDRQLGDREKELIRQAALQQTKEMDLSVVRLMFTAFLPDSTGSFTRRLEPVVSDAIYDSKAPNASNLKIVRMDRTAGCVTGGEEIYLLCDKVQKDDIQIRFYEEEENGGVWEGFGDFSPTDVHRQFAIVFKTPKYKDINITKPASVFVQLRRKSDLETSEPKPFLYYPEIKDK
Sequence of RELA (p65) subunit of heterodimer;p50 subunit (Q04206 1-307, chain 1 of 2): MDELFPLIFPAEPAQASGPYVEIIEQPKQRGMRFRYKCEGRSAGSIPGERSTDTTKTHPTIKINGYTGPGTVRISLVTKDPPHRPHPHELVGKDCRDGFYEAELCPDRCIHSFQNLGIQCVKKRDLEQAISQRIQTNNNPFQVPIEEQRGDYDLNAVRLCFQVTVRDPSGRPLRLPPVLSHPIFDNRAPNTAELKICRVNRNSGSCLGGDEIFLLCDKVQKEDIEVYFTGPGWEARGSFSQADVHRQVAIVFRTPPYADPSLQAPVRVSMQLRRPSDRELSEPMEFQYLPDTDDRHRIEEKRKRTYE
Sequence of RELA (p65) subunit of heterodimer;p50 subunit (P19838 7-356, chain 2 of 2): as the sequence (P19838 7-356) above
Sequence of RELARELA (p65 homodimer) (Q04206 1-307): as the sequence (Q04206 1-307, chain 1 of 2) above

For the sequence GAAGTGTCCCT, the binding signal is -0.0315 z-score in assay [1]; 0.834 z-score in [2]; 0.946 z-score in assay [3]; 0.67 z-score in assay [4]; 1.04 z-score in assay [5]; 1.07 z-score in assay [6]. The binding signal in assay [7] was found to be 1.37 z-score; in [8], 0.382 z-score; in assay [9], 0.65 z-score.

Take GAGTGCTTCCC: the binding signal in assay [1] is 0.545 z-score; in [2], -0.398 z-score; in assay [3], -0.0563 z-score; in assay [4], -0.232 z-score; in [5], -0.157 z-score; in assay [6] it was -0.589 z-score. For the same sequence, the results for the binding signal in [7], in assay [8] and in assay [9] were -0.383 z-score, -0.23 z-score and 0.0743 z-score, respectively.

Take GAGGGCTCCCC: the binding signal is -0.357 z-score in assay [1]; 0.0285 z-score in [2]; -0.0309 z-score in assay [3]; 0.109 z-score in assay [4]; -0.108 z-score in assay [5]; 0.159 z-score in assay [6]. Further, the binding signal in assay [7] is -0.218 z-score; in assay [8], 0.253 z-score; in assay [9] it was 0.154 z-score.

Consider CAGAACCTCCT, for which the binding signal was -0.658 z-score in assay [1]; -1.31 z-score in assay [2]; -0.791 z-score in assay [3]; -0.921 z-score in [4]; -0.938 z-score in assay [5]; -0.924 z-score in assay [6]. Also, the binding signal is -0.944 z-score in assay [7], -1.48 z-score in [8] and -0.853 z-score in assay [9].

Take CAGTGGCTCCC: the binding signal in [1] is -0.478 z-score; in assay [2], -1.44 z-score; in [3], -0.661 z-score; in [4] it was -0.743 z-score; in assay [5] it was -0.817 z-score; in assay [6], -0.932 z-score. Further, the binding signal is -0.764 z-score in assay [7], -1.22 z-score in assay [8] and -0.857 z-score in [9].

On to GGAGGAGTCCC, for which the binding signal in [1] stood at 0.299 z-score; in assay [2], 0.853 z-score; in assay [3] it was 0.586 z-score; in assay [4], 0.889 z-score; in [5], 0.831 z-score; in [6] it was 0.725 z-score. For the same sequence, the binding signal worked out at 0.409 z-score in assay [7], 0.717 z-score in assay [8] and 0.541 z-score in assay [9].

On to AAAGTCGTCCT, for which the binding signal is -0.192 z-score in assay [1]; -1.25 z-score in assay [2]; -0.599 z-score in assay [3]; -1.25 z-score in [4]; -0.839 z-score in assay [5]; -0.89 z-score in assay [6]. For the same sequence, the binding signal was -0.666 z-score in [7], -1.18 z-score in assay [8] and -0.704 z-score in assay [9].

Regarding GGAAGCACCCT, the binding signal was -0.312 z-score in assay [1]; 0.509 z-score in assay [2]; 0.257 z-score in assay [3]; 0.415 z-score in [4]; 0.261 z-score in assay [5]; -0.129 z-score in [6]. The binding signal worked out at 0.214 z-score in assay [7], 0.0298 z-score in [8] and 0.224 z-score in assay [9].

AGAGAGATCCC: the binding signal in assay [1] is -0.281 z-score; in assay [2] it was -0.511 z-score; in assay [3], -0.367 z-score; in assay [4] it was -0.448 z-score; in assay [5], -0.506 z-score; in [6], -0.355 z-score. The binding signal in assay [7] is -0.569 z-score; in [8], -0.565 z-score; in [9], -0.502 z-score.

Consider AAATGTGCCCC, for which the binding signal in assay [1] was 0.655 z-score; in [2] it was -0.0191 z-score; in assay [3], 0.195 z-score; in [4], 0.499 z-score; in assay [5], 0.0761 z-score; in assay [6], 0.0211 z-score. Moreover, the binding signal was 0.23 z-score in assay [7], 0.81 z-score in [8] and 0.211 z-score in assay [9].

As to GAAAGTTCCCT, the binding signal is 0.999 z-score in [1]; 1.15 z-score in [2]; 1.11 z-score in [3]; 1.12 z-score in [4]; 1.03 z-score in [5]; 0.985 z-score in [6]. The binding signal in assay [7] is 0.987 z-score; in assay [8] it was 0.705 z-score; in assay [9], 0.73 z-score.

With CGGAGGCCCCC, the binding signal in assay [1] was -1.02 z-score; in assay [2] it was 0.282 z-score; in assay [3] it was -0.0558 z-score; in [4], 0.494 z-score; in [5], 0.175 z-score; in assay [6], -0.0407 z-score. For the same sequence, the binding signal in [7] was 0 z-score; in assay [8] it was 0.165 z-score; in assay [9], 0.393 z-score.

Consider CGAGGGCCCCC, for which the binding signal in assay [1] was -0.934 z-score; in [2] it was 0.101 z-score; in assay [3], -0.0825 z-score; in [4], 0.0405 z-score; in [5], -0.0107 z-score; in [6], 0.199 z-score. Moreover, the figures for the binding signal in assay [7], in [8] and in assay [9] were 0.202 z-score, -0.0359 z-score and 0.137 z-score, respectively.

In the case of GGAAACCTCCT, the binding signal in [1] was 0.339 z-score; in [2], -1.26 z-score; in assay [3], -0.526 z-score; in assay [4], -0.425 z-score; in assay [5] it was -0.573 z-score; in assay [6], -1.02 z-score. Further, the binding signal in assay [7] was -0.75 z-score; in assay [8], -0.436 z-score; in [9], -0.293 z-score.

In the case of GAATGTTTCCC, the binding signal in [1] worked out at 2.03 z-score; in assay [2] it was 0.423 z-score; in assay [3], 0.332 z-score; in [4], 1.09 z-score; in assay [5], 0.797 z-score; in assay [6], 0.422 z-score. The binding signal in assay [7] came out at 0.655 z-score; in assay [8], 1.2 z-score; in assay [9] it was 0.614 z-score.
